Screening results (PubChem)
Cycloheximide cs: counter-screen hit for Shiga toxin inhibitors, cycloheximide. cell reporter, cycloheximide protein synthesis inhibition counterscreen. max response, %. 300,000 compounds, 12% hits. AID 2314; in the data active means max response mostly above about 13%, no sharp cut-off; inactive means mostly below about 14%; further: read at 38.3 µM for the half of the compounds with a filed dose; 0% is about no effect
LASV entry inh: Lassa virus entry inhibition; Lassa virus pseudotype entry inhibition, cell reporter; AID 540256; Potency, µM (titrated, usually from 37.9 µM), for inactives: top-dose activity change, negative = inhibition, actives largely listed as inhibitors; 300,000 compounds, 1.2% hits; calls by dose curve; tested in HEK293 cells; further: potency means the concentration at half of the fitted maximal effect; on the % scale 0 is the no-effect control and ±100 the full control effect; nearly all actives have a fitted effect of over 50% in size
AMA1 RON2 block: inhibitors of Plasmodium falciparum AMA1-RON2 interaction; Potency, µM (titrated, usually from 58.2 µM), for the others: top-dose activity change, negative = inhibition, usual class: inhibitors; 360,000 compounds, 0.2% hits; AlphaScreen AMA1-biotinylated RON2 peptide binding; active means well fitted inhibition curve with a large enough effect; inconclusive means small, poorly fitted or top-dose-only effect; inactive means no such curve, though single readings can be large or run the other way;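 further: potency means the concentration at half of the fitted maximal effect; 0% = vehicle wells and -100% = peptide control; nearly all actives have a fitted effect of over 45% in size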
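AMA1 (3D7) with his tag at 25 nM final met compounds first, then biotinylated RON2 peptide at 25 nM; detection used donor plus acceptor beads, 10 µg/mL apiece, read by AlphaScreen after 30 min at room temperature.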
Shiga inhibitor: blocks Shiga toxin action in Vero cells. Vero cells, Shiga toxin protein synthesis inhibition reporter. inhibition, % at 38.7 µM. 290,000 compounds, 9.2% hits. AID 2315; in the data active means inhibition mostly above about 28%, no sharp cut-off; inactive means mostly below about 43%; further: 0% is about no effect
MARV entry inh: Marburg virus entry inhibition; Marburg virus pseudotyped entry inhibition, cell reporter; Potency, µM (highest dose often 37.8 µM), inactives show at the highest dose activity change, negative = inhibition, usual class: inhibitors; 300,000 compounds, 1.8% hits; calls by dose curve; tested in HEK293 cells; further: potency means the concentration at half of the fitted maximal effect; on the % scale 0 is the no-effect control and ±100 the full control effect
Starred values were filed as active, the others as inactive; ? = inconclusive; . = not tested or not shown; [ ] = another dose, or the depositor's remark. Shown is part of a subset that was picked to be rich in hits.

SMILES	Cycloheximide cs	LASV entry inh	AMA1 RON2 block	Shiga inhibitor	MARV entry inh
N[C@H](Cc1ccc(O)c(O)c1)C(=O)O	.	.	.	.	16µM*
CCOC(=O)C1CCN(Cc2ccc(OC)c(C)c2OC)CC1	-7	-40%	-8%	-14	-45%
Cc1ccc2[nH]c(=O)c(CN(Cc3nnnn3C3CCCC3)C3CCCCC3)cc2c1	-1	1%	5%	1	-3%
Cc1ccc(S(=O)(=O)NCC(=O)OC(C)C(=O)NC2CCCCC2C)cc1C (stereo not drawn)	.	-20%	-27%	.	-3%
CCOC(=O)N1CCN(C(=O)CNC(=O)c2ccc(Br)o2)CC1	-4	4%	0%	-3	21%
Cc1ccc(C(C(=O)NCc2ccco2)N(CCc2ccccc2)C(=O)Cn2nnc3ccccc32)o1 (stereo not drawn)	9	?	5%	40	?
O=C(NCCN1C(=O)S/C(=C\c2ccc(Cl)cc2)C1=O)C1=COCCO1	.	2%	-17%	.	?
CN1CCSc2ccc(C(=O)NCc3ccccc3F)cc21	28*	.	?	35*	18%[46.1 µM]
O=C(N/N=C/c1ccncc1)c1ccc(NS(=O)(=O)c2cccs2)cc1	9	11%	7%	25	?
O=C(Nc1ccc2oc(-c3ccncc3)nc2c1)c1ccccc1	6	-26%	5%	18	3%
Cc1ccc2c(cnn2C(=O)CCCC(=O)NCc2ccc(F)cc2)c1	11*	.	-2%	26*	.
Fc1ccc(-c2csc(NC3=NCCC3)n2)cc1	21*	-15%[46.1 µM]	-9%	109*	2%[46.1 µM]
CC(C)(C)c1csc(NC(=O)c2ccc3nccnc3c2)n1	63*	-4%	-8%	80*	?
O=C(NCc1ccccc1)C1Cc2ccccc2CN1C(=O)c1ccco1 (stereo not drawn)	-3	-5%[46.1 µM]	-11%	6	-17%[46.1 µM]
O=C1/C(=C\c2ccncc2)CCc2ccccc21	.	.	-5%	.	.
CCCC(=O)Nc1ccc(C(=O)/C=C/c2ccc(SC)cc2)cc1	22	?	-4%	28	?
Cn1cccc1/C=N/N1CCN(Cc2cccc3ccccc23)CC1	-1	1%	20µM*	11	1%
CC1=NN(c2nc(-c3ccccc3)cs2)C(=O)C1N=Nc1ccccc1 (stereo not drawn)	43*	11%[46.1 µM]	31%	53*	-2%[46.1 µM]
O=C(N/N=C\c1cc2c(cc1Cl)OCO2)c1cccs1	26*	.	-9%	69*	.
CCCCn1c(O)c(C(CC)=Nc2ccc(OC)cc2OC)c(=O)[nH]c1=O	-3	?	-5%	-18	?
Cc1ccc(S(=O)(=O)n2nc(-c3ccco3)nc2SCc2ccccc2)cc1	34*	1%	-2%	86*	-26%
CCC(C)CCCCC(=O)N[C@@H](CCN)C(=O)N[C@H](C(=O)N[C@@H](CCN)C(=O)N[C@H]1CCNC(=O)C([C@@H](C)O)NC(=O)[C@@H](CCN)NC(=O)[C@H](CCN)NC(=O)[C@H](CC(C)C)NC(=O)[C@@H](CC(C)C)NC(=O)[C@H](CCN)NC1=O)[C@@H](C)O (stereo partly drawn)	6	.	.	-12	.
Cc1c(C)c2c(c(C)c1O)CCC(C)(COc1ccc(Cc3sc(=O)[nH]c3O)cc1)O2 (stereo not drawn)	1	.	.	15	.
Cc1ccccc1NC(=O)c1ccc(S(=O)(=O)C(F)F)cc1	18*	8%	-13%[11.6 µM]	-3	29%
Cc1ccc(-c2nnc(SCC(=O)Nc3nccs3)n2N)cc1	30*	-2%	-5%	43*	4%
SMILES	Cycloheximide cs	LASV entry inh	AMA1 RON2 block	Shiga inhibitor	MARV entry inh
O=C(COc1cc2oc(=O)c3c(c2cc1Cl)CCC3)N1C[C@H]2C[C@@H](C1)c1cccc(=O)n1C2	-3	.	0%	2	.
O=C(NCC(=O)N1CCN(Cc2c(F)cccc2Cl)CC1)c1cccs1	.	.	2%	.	.
COc1cc(C(=O)N/N=C/C2CC=CCC2)cc(OC)c1OC (stereo not drawn)	3	?	7%	-1	?
Cn1ncc(Cl)c1C(=O)Nc1cccnc1	-4	0%	3%	-4	0%
COc1ccc2c(c1)C[C@@H](C)O[C@]21C(=O)Nc2ccccc21	.	.	.	.	71%[14.2 µM]
CC(C)NOC(=O)c1ccc(Cl)cc1	46*	-11%	-1%	21	-28%
O=C(COc1ccccc1)OCC(=O)c1ccc(S(=O)(=O)N2CCCCC2)cc1	.	.	7%	.	.
O=C(N/N=C/C(Br)=C/c1ccccc1)c1ccncc1	38*	.	103%	73*	.
CC(=O)Nc1ccc(N=Cc2ccc(OCc3ccccc3)cc2)cc1	35*	1%	-2%	68*	?
O=C(Nc1nccs1)c1ccc(CSc2nnnn2-c2ccccc2)cc1	44*	-23%	26%	41	?
CCCCOc1cccc(C(=O)N(Cc2ccc(Cl)cc2)C2CCS(=O)(=O)C2)c1 (stereo not drawn)	.	-7%[46.1 µM]	.	.	?
Cc1cc(Br)ccc1NC(=O)c1ccco1	13	?	2%	.	-2%
O=C1CCC(=O)N1OCCOc1ccc2c(c1)CCC2	24*	3%	-9%	47*	-12%[46.1 µM]
O=C(CSc1ccc(Cl)cc1)NC(=O)NC1CCCC1	.	-11%	1%	.	0%
